Pf growth 96h = P. falciparum growth inhibition at 96 hours; P. falciparum luciferase reporter growth, 96 h; Potency, µM (titrated, usually from 28.7 µM), for inactives: at the highest dose activity change, negative = inhibition, hits mostly inhibitors; 320,000 tested, 6.9% active; note: potency is the fitted concentration of half-maximal effect
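P. falciparum expressing integrated firefly luciferase, in erythrocytes at 2% hematocrit, 0.05% parasitemia, incubated with compounds 96 h at 37 C, 5% CO2. Growth inhibition read as loss of luminescence; two-generation exposure targets delayed-death apicoplast inhibitors.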
Pf growth 48h = P. falciparum growth inhibition at 48 hours (one generation); P. falciparum luciferase growth in erythrocytes, 48 h; Potency, µM (doses to about 28.7 µM), for inactives: top-dose activity change, negative = inhibition, most hits filed as inhibitors; 310,000 tested, 5.9% active; AID 504832; note: potency is the fitted concentration of half-maximal effect
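First compound was added to culture medium, then infected red cells at 0.1% parasitemia and 2% hematocrit (final). After incubation at 37 C under 5% CO2, luciferase detection reagent was dispensed and light output recorded.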
HCV inhibitor = inhibitors of hepatitis C virus infection; Huh7.5.1 HCVcc-Cre infection, luciferase reporter, 44 h; Potency, µM (titrated, usually from 41.8 µM), for the others: top-dose activity change, negative = inhibition, most hits filed as inhibitors; 340,000 tested, 3.4% active; AID 651820; note: potency is the fitted concentration of half-maximal effect
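Infectious HCVcc-Cre (~0.5 moi) was added to cells just after compound, with cells seeded 4 h earlier at 1,000 per well. Luciferase activity after 44 h culture reported infection; substrate was incubated 15 min at room temperature before reading.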
HCMV inh = blocks human cytomegalovirus replication; 410,000 tested, 4.5% active; HFF cells, HCMV-luciferase reporter, 72 h; hits give low values; activity change, negative = inhibition, % at 57.5 µM; AID 1259415; in the data active = activity change below about -60%; inconclusive = no clear call, values can overlap the other calls; inactive = above about -39%
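Cell-based, HFFs, 1000 cells/well, 16 h 37C; cpds in DMSO + HCMV-luc, MOI 1 PFU/cell; 72 h 37C; OneGlo luminescence after 5 min RT; norm. to buffer vs Salinomycin 10uM.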
The depositor's hits bear a star; u = inconclusive; x = no result given; [ ] = dose if it differs, or a comment. A selection: hits, their analogues and other compounds. The true share with any hit is near 13%. Unless noted, calls come from the whole dose curve; as a rule, active = well fitted inhibition curve with a large enough effect; inconclusive = small, poorly fitted or top-dose-only effect, or another doubt; inactive = no such curve, though single readings can be large or run the other way. % is set by controls: 0 for no effect and ±100 for the full control effect.

SMILES | Pf growth 96h | Pf growth 48h | HCV inhibitor | HCMV inh
CCOC(=O)C1CCCN(C(=O)c2nn(-c3ccc(OC)cc3)c(=O)c3c2c2ccccc2n3C)C1 (centres undefined) | x | x | x | 5
CCC(CO)Oc1cc(NC(=O)c2ccc([N+](=O)[O-])cc2)c2ncn(C(C)C)c2c1 (centres undefined) | x | x | -21% | -1
Cc1c(C(=O)Nc2ccccn2)oc2c(Cl)cccc12 | 42% | 34% | u | 31
COc1ccc(Cl)cc1S(=O)(=O)N1CCCC(C(=O)NCCc2ccccc2)C1 (centres undefined) | 10µM* | 38% | -28% | -29
COc1ccc([C@H]2CC(=O)C=C(c3ccc(CNC(=O)OC(C)(C)C)cc3)C2)cc1 | 5.9µM* | 12µM* | u | 21
COc1ccccc1NS(=O)(=O)c1cc(NC(=O)C2CCC2)ccc1N1CCCCC1 | u | u | -15% | -30
COc1ccccc1CNC(=O)C(=O)NCCC1CCCCN1S(=O)(=O)c1ccc(C)cc1 (centres undefined) | u | 12µM* | u | -6
Cc1ccc(C(=O)N/C(=C/c2cccs2)C(=O)N2CCCCCC2)cc1 | -2% | -3% | 5% | 21
CC(C)OCCCn1c(-c2ccco2)nc2nc3ccccc3nc21 | 3.3µM* | u | 10% | -1
CC(=O)c1cccc(N2Cc3ccccc3C2=NC(=O)CCl)c1 | 13µM* | -26% | -13% | 29
COc1cc(NC(=O)c2cc3cc4ccc(C)cc4nc3o2)cc(OC)c1OC | x | x | x | -40
O=C(C1CCCN(S(=O)(=O)c2cccc3nonc23)C1)N1CCN(c2cccc(C(F)(F)F)c2)CC1 (centres undefined) | x | x | x | -15
NC(=O)NC[C@@H]1CC[C@@H](Cc2ccc(-c3ccccc3)cc2)O1 | x | x | -29% | x
CCOc1cccc(=O)c2c(C)n(Cc3ccccc3)c(C)c12 | 27% | u | 5% | -1
COc1cc(C2c3c(-c4ccccc4O)n[nH]c3C(=O)N2Cc2ccco2)ccc1OCC(C)C (centres undefined) | x | x | x | 0
CCc1ccc2nc(SCC(=O)Nc3ccccc3N3CCOCC3)c(C#N)cc2c1 | -54% | 9.3µM* | -15% | -30
CCOc1ccc(N/C(SCc2cccc([N+](=O)[O-])c2)=C(/C#N)C(N)=O)cc1 | 21% | u | -11% | u
Cc1nn(CC(=O)NC2CC2)c(=O)c2cc3cc(F)ccc3n12 | x | x | x | 11
O=S(=O)(c1ccccc1)c1nnn2c1nc(NCc1ccccc1)c1cc(Cl)ccc12 | x | x | x | 4
CCOc1ccccc1NC(=S)NCCc1ccccc1 | -27% | 1% | u | u
Cc1cccc(S(=O)(=O)c2c(N)n(/N=C/c3ccccc3)c3nc4ccccc4nc23)c1 | 24% | x | 2% | -30
CCCN1CNC(=S)N(c2ccccc2C)C1 | 1% | 3% | 11% | u
Cc1ccc(C)c(N2CCN(C(=O)C(C)n3c(C)c4cnn(-c5ccccc5)c(=O)c4c3C)CC2)c1 (centres undefined) | x | x | x | -11
CCc1ccc(CN2CCN(S(=O)(=O)Cc3ccccc3)CC2)cc1 | 3.3µM* | 1% | 18% | 13
Cc1ccc(NC2=CC(=O)C(=O)c3ccccc32)cc1 | 0.83µM* | 0.52µM* | 10µM* | -104*
SMILES | Pf growth 96h | Pf growth 48h | HCV inhibitor | HCMV inh
Cc1ccc(NC(=S)N(CCCN2CCOCC2)Cc2cccs2)c(C)c1 | 9.3µM* | u | -14% | u
N/C(=N\NC(=O)c1sccc1OCc1ccc(Cl)cc1Cl)c1ccccn1 | u | 3.3µM* | u | u
O=C(NCc1ccc(OC(F)(F)F)cc1)c1cc(-c2ccccc2)nn1CC1CC(c2cccnc2)=NO1 (centres undefined) | x | x | u | -67*
O=C(c1ccccc1N(Cc1ccccc1)S(=O)(=O)c1ccccc1)N1CCOCC1 | 0% | -65% | 6% | -27
Cc1ccccc1CNC(=O)c1cnc2sc(N3CCC(C)CC3)nn2c1=O | x | x | x | 4
Cc1c(C(=O)C(=O)N2c3ccccc3CC2C)c2ccccc2n1C (centres undefined) | u | u | -29% | -64*
CC(C)C[C@H](NC(=O)c1nc[nH]c1C(=O)NCc1ccc(CNC(=O)OC(C)(C)C)cc1)C(=O)OC(C)(C)C | u | u | -17%[8.37 µM] | 42
CCN1/C(=C/c2cc[n+](C)cc2)C=Cc2cc(C)ccc21 | -26% | 0.74µM* | 5µM* | -100*
Cc1ccc(C(C(=O)NC2CCCC2)N(Cc2ccc3c(c2)OCO3)C(=O)c2snc(C(N)=O)c2N)cc1 (centres undefined) | 8.3µM* | 7.4µM* | -28% | -31
COc1ccc(-c2cc(=O)oc3c(C)c(OCC(=O)NCC4CCC(C(=O)O)CC4)ccc23)cc1 (centres undefined) | 13µM* | -34% | 9% | 13
CCC(CC)C(=O)Nc1nnc2n1CCS2 | x | x | x | -11
Cc1ccc(N(C(=O)Cn2nnc3ccccc32)C(C(=O)NCc2ccco2)c2ccc(C)o2)cc1 (centres undefined) | u | 13µM* | 7% | 40
CCn1nc(C)c(NC(=O)CC23CC4CC(CC(C4)C2)C3)c1C | 8.3µM* | -14% | 3% | -11
COc1ccc(CNC(=O)c2ccc(-c3nc(CSc4ccccc4)c(C)o3)cc2)cc1OC | x | x | x | 9
C[C@@H]1CN([C@H](C)CO)C(=O)c2cc(NC(=O)Nc3ccc(F)cc3)ccc2O[C@@H](C)CCCCO[C@@H]1CN(C)C(=O)CCCN(C)C | x | x | x | -27
CN1CCc2c(sc3nc(SCC(=O)N4CCOCC4)nc(N)c23)C1 | 5% | u | 19% | 19
CCC(=O)Nc1ccc(NC(=S)NC(=O)c2cc3ccccc3o2)cc1 | u | -24% | 8% | -26
O=C(Cc1ccc2c(c1)OCCO2)Nc1cc(Cl)ccc1N1CCOCC1 | u | 12µM* | u | -22
Cc1ccc(CNc2cc(-c3nn4c(C)nnc4s3)ccc2C)s1 | u | 12µM* | u | 89
CSc1nc2ccc(Nc3nc(N4CCOCC4)nc(N4CCOCC4)n3)cc2s1 | x | 9.3µM* | u | 1
CCOC(=O)C1CCCN(Cc2c(C(=O)N3CCOCC3)nc3ccccn23)C1 (centres undefined) | 9.3µM* | 61% | 16% | 71

From PubChem BioAssay
